PNC assembly inh: blocks assembly of the perinucleolar compartment; activity change (PNC), negative = inhibition, % at 10 µM; 140,000 compounds, 3.1% hits; PC3M PTB-GFP, PNC prevalence imaging, 16 h; stronger effect = lower value;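 active means readout at or below -70, meaning at least 70% loss of cells showing the perinucleolar compartment, a nuclear body marking cancer cells; inconclusive means readout between -30 and a set limit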;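 further: plate controls were DMSO wells for no effect and camptothecin positive control wells for full effect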
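PC3M cells stably expressing PTB-GFP, 750–1000 cells/well, treated 16 h at 37 °C with compound (23 nl of library stock), in duplicate. After paraformaldehyde fixation and Hoechst stain, imaged at 20x; PNC prevalence scored by image analysis.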
IMPase inh: IMPase inhibition in cells; P97697; inhibition (IP1 accumulation), % at 46.1 µM; 120,000 tested, under 10 active; CHO-M1 cells, IP1 accumulation, HTRF TR-FRET ratio; AID 901; active means well fitted curve in the direction sought with a large enough effect in the signal ratio, not every such curve was filed as active; inconclusive means small, poorly fitted or top-dose-only effect, or a change in a side signal; inactive means no such curve, though single readings can be large or run the other way; the % refers to the signal ratio;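 further: cells stimulated with carbachol in lithium chloride buffer; plate controls were DMSO basal wells for no effect and reference inhibitor wells for full effect; higher means more IMPase inhibition seen as more IP1 and lower FRET ratio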
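In this qHTS, compounds (final up to 46 uM) act on CHO-M1 cells that are then activated through the M1 receptor with carbachol, in pH 7.4 buffer containing 50 mM LiCl, for 30 min. IP1 accumulation is quantified by the IP-One immunoassay.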
ALDH1A1 inh: blocks purified human ALDH1A1 activity; Purified ALDH1A1, NADH fluorescence, propionaldehyde substrate; Potency, µM (highest dose often 75.3 µM), inactives show at the highest dose activity, negative = inhibition, hits mostly inhibitors; 220,000 compounds, 7.3% hits;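 further: potency means the concentration at half of the fitted maximal effect; plate controls were no enzyme wells and a reference inhibitor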
Target sequence (P00352 whole entry, looked up): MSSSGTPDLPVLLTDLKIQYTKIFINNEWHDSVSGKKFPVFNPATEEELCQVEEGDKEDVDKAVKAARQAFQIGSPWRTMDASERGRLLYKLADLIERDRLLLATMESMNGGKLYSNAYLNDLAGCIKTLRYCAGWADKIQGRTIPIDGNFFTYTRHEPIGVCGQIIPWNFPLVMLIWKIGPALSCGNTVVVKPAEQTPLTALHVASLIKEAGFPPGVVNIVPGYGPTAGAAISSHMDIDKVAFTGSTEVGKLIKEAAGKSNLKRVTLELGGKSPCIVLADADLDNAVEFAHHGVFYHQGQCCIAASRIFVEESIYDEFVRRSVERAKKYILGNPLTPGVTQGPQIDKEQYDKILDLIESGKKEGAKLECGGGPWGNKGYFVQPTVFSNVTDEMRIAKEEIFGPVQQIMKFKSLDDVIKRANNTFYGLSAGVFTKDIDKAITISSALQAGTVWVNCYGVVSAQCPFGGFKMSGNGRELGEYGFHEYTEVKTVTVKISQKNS
HPGD inh: HPGD (human) dehydrogenase inhibition; P15428; purified HPGD, NADH fluorescence kinetic, PGE2 substrate; Potency, µM, without a hit: at the highest dose activity change, negative = inhibition, most hits filed as inhibitors; 150,000 compounds, 4.3% hits; further: potency means the concentration at half of the fitted maximal effect
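NADH formation kinetics: reaction with 30 uM PGE2 and 1 mM NAD+ (final), 20 nM enzyme, Tris-HCl pH 8 with Tween 20, after 15 min compound preincubation at room temperature. Fluorescence change, last versus first of five reads.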
LMNA splice mod: changes lamin A minigene splicing in HeLa cells | HeLa LMNA splicing GFP/RFP minigene ratio, 48 h | Potency, µM (doses to about 46.1 µM), for inactives: top-dose ratio change, negative = inhibition, usual class: inhibitors | 200,000 compounds, 0.01% hits; active means well fitted inhibition curve with a large enough effect in the signal ratio, with a control signal flat, not every such curve was filed as active; inconclusive means small, poorly fitted or top-dose-only effect, or effect the other way, or a change in a side signal; the % refers to the signal ratio; further: potency means the concentration at half of the fitted maximal effect
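S3 HeLa cells stably expressing lamin A-EGFP splicing minigene plus DsRed2, 600 cells/well, 48 h compound exposure at 37C. Laser-scanning cytometry; analysed as GFP (500-530 nm)/RFP (575-640 nm) total intensity ratio; 0.5% DMSO vehicle.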
KinaseGlo FLuc: counter-screen: inhibitors of Kinase-Glo firefly luciferase; Q27757; Kinase-Glo luciferase, ATP luminescence, 8 min; Potency, µM (doses to about 38.3 µM), for inactives: at the highest dose activity change, negative = inhibition, hits mostly inhibitors; 200,000 compounds, 0.28% hits; AID 1379; active means well fitted inhibition curve with a large enough effect; inconclusive means small, poorly fitted or top-dose-only effect; further: potency means the concentration at half of the fitted maximal effect; nearly all actives have a fitted effect of over 60% in size
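Recombinant Kinase-Glo luciferase, 10 uM ATP (linear range), luciferin; imidazole pH 7.2 / KCl / MgCl2 / Tween / BSA buffer; 8 min RT; luminescence.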
Active calls of the source: *; ? = inconclusive; . = not tested or not shown; [ ] = remark or other dose. A selection: hits, their analogues and other compounds. The true share with any hit is near 10%. Unless noted, the call rests on the fitted dose curve; in most records, active means well fitted inhibition curve with a large enough effect (not every such curve was filed as active); inconclusive means small, poorly fitted or top-dose-only effect, or another doubt; inactive means no such curve, though single readings can be large or run the other way. Unless noted, on the % scale 0 is the no-effect control and ±100 the full control effect.

SMILES | PNC assembly inh | IMPase inh | ALDH1A1 inh | HPGD inh | LMNA splice mod | KinaseGlo FLuc
Cc1ccc2c(c1)C(CCN)C(=O)N2Cc1ccccc1 (stereo not given) | -23 | 0 | 32µM* | -6% | 9% | 3%
COCCCN=C1NN=C(c2cc(C)n(Cc3ccccc3Cl)c2C)CS1 | . | . | 25µM* | . | . | -3%
CC(C)CCNc1nc2c(c(=O)n(Cc3cccc(F)c3)c(=O)n2C)n1C | 9 | 0 | 13µM* | ? | ? | 0%
O=C(Nc1cccc(Br)c1)c1cc(S(=O)(=O)N2CCCCC2)c[nH]1 | . | . | . | . | -2%[46 µM] | .
CCOC(=O)CNC(=O)CSc1nnc(-c2ccc(OC)cc2)n1CC | -1 | 9[0.0738 µM] | 5% | 0% | -13% | -1%
CCc1cccc(CC)c1NC(=O)COC(=O)CC1c2ccccc2CCN1S(=O)(=O)c1ccccc1 (stereo not given) | -14 | 7 | 14% | -12% | -2% | 4%
Nc1c(C(=O)N2CCOCC2)sc2nc3c(cc12)CCC3 | . | . | 6% | . | 19%[46 µM] | 11µM*
O=C(O)C1=CC(=C(c2ccc(O)c(C(=O)O)c2)c2ccc(O)c(C(=O)O)c2)C=CC1=O | . | ? | ? | ? | ? | 2%
O=C(c1ccccc1)N1CCN(Cc2ccccc2)CC1 | -100* | -3 | ? | -15% | -18% | 2%
CCCSc1ccc2nc(-c3ccccc3)cn2c1 | -4 | 6 | ? | ? | ? | 10µM*
CCCCC/C=C\C/C=C\C/C=C\C=C\C(=O)CCCC(=O)O | . | . | 4% | -5% | . | 2%
CCCN1C(=O)/C(=C/c2ccc(C)o2)SC1=Nc1ccc(OC)cc1 | 31 | 7 | 3.5µM* | 25µM* | ? | -2%
O=C(N=C1SCC(=O)N1c1ccccc1)c1ccco1 | 1 | -9 | -6% | -8% | 4% | -4%
Cc1cc(-c2n[nH]c(=S)n2/N=C/c2ccc(Br)s2)n[nH]1 | -4 | . | -15% | 13µM* | 10% | 0%
O=C(NC(=S)NNC(=O)[C@H]1C[C@@H]1c1ccccc1)c1cccc(F)c1 | . | . | 22µM* | . | . | .
Clc1ccc(OCc2nn3c(C4CCCCC4)nnc3s2)c(Cl)c1 | -82* | -5 | ? | 2.8µM* | ? | -2%
NS(=O)(=O)c1ccc(S(=O)(=O)N2CCCC2)cc1 | ? | -9 | -10% | -11% | 10% | 5%
O=C(c1ccco1)N1CCN(C(=O)C2CCCO2)CC1 (stereo not given) | -100* | -7 | 1% | -9% | -1% | 8%
Cc1ccc(S(=O)(=O)NCC(=O)N(CC(=O)NCc2ccco2)Cc2ccco2)cc1 | . | . | 8.9µM* | . | -18%[46 µM] | -6%
Cc1ccc(/C=N/c2sc(Cc3ccccc3)c(C)c2C(N)=O)o1 | -10 | . | ? | -5% | 0% | -3%
C=NC(C(=O)NC1C(=O)N2C1SC(C)(C)C2C(=O)O)c1ccccc1 (stereo not given) | . | . | ? | ? | . | -8%
COC(=O)c1sc2cccc(F)c2c1S(=O)(=O)Nc1ccc(N(C)C)cc1 | . | . | . | . | -13%[46 µM] | .
COc1cccc(C2CC(=O)NC(SC)=C2C#N)c1 (stereo not given) | 10 | 11 | ? | -13% | 3% | -2%
N/C(=N\OC(=O)c1ccco1)c1ccccn1 | . | . | -11% | . | . | 13µM*
C=CCN=c1scc(-c2ccc(F)cc2)n1/N=C/c1ccccn1 | ? | 25 | -9% | -3% | ? | 1%
O=C(Oc1ccc(N(Cc2cccs2)C2=NS(=O)(=O)c3ccccc32)cc1)c1ccco1 | ? | 2 | 28µM* | -23% | -7% | 4%
CC(=O)Nc1ccc(SCC(=O)Nc2cc(C(C)(C)C)nn2-c2ccccc2)cc1 | -115* | . | 14% | -10% | ? | -1%
CCC(Sc1ncnc2sc3c(c12)CCCC3)C(=O)OCC(C)C (stereo not given) | . | -4 | . | . | . | .
O=C(O)c1ccccc1SC1CC(=O)N(c2ccc3c(c2)OCO3)C1=O (stereo not given) | . | . | 1.3µM* | . | ? | 5%
